What all share (experiment): log2 fold change, soluble protein after heating vs DMSO (PISA); higher = thermal stabilisation; K562 cells, 10 uM, 30 min; active = over 0.2 and 3.5 SD of the protein, either way, in both replicates (recomputed)
Compound in experiment [1]: NC(=O)Nc1cc(-c2cccc(F)c2)sc1C(=O)N[C@H]1CCCNC1
In short, it runs like this: (§1)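 K562 cells at 2×10^6 cells/mL were treated with 10 μM compound for 30 min. Aliquots were heated for 3 min across 48°C-58°C, pooled, and extracted in PBS with 0.5% NP-40 at 4°C; soluble protein was the supernatant after 21,000xg for 90 min. Soluble protein was quantified by TMTpro 16plex LC-MS/MS with channel sums equalised, and reported as log2 fold change in thermal stability against DMSO controls, with values from duplicates.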

Compound in experiment [2]: NC(=O)c1cnc(N[C@@H]2CCCC[C@@H]2N)nc1Nc1cccc(-n2nccn2)c1
In short, it runs like this: as §1

Compound in experiment [3]: NC1(c2ccc(-c3nc4ccn5c(=O)[nH]nc5c4cc3-c3ccccc3)cc2)CCC1
The essentials: as §1

Compound in experiment [4]: NCC(=O)Nc1ccc(-n2nc(C(F)(F)F)cc2-c2ccc3c(ccc4ccccc43)c2)cc1
The essentials:
as §1

Compound in a further experiment: Nc1ccccc1NC(=O)c1ccc(CNC(=O)OCc2cccnc2)cc1 [entinostat]
The essentials: as §1

Compound in the next experiment: O=C(CCCCCCC(=O)Nc1ccccc1)NO [vorinostat]
In short, it runs like this: as §1

Compound in a further experiment: O=C(CCCCCCNC(=O)c1cnc(N(c2ccccc2)c2ccccc2Cl)nc1)NO [citarinostat]
In short, it runs like this: as §1

Compound in a further experiment: O=C(O)c1ccc2c(c1)nc(Nc1cccc(Cl)c1)c1ccncc12 [silmitasertib]
In short, it runs like this: as §1

Compound in experiment [5]: O=C1NC(=O)C(c2cnc3ccccn23)=C1c1cn2c3c(cc(F)cc13)CN(C(=O)N1CCCCC1)CC2
In short, it runs like this:
as §1

Compound in experiment [6]: c1cc(OCCN2CCCCC2)cc(-c2n[nH]c3ccc(-c4nnc[nH]4)cc23)c1
The essentials: as §1

Targets with a hit are over-represented here; the source holds about 7,900 in all. About 0.6% of all pairs of compound and target were hits. A number with no mark means an inactive call.

Sequence of UniProt Q9Y680 (Q9Y680 whole entry, looked up): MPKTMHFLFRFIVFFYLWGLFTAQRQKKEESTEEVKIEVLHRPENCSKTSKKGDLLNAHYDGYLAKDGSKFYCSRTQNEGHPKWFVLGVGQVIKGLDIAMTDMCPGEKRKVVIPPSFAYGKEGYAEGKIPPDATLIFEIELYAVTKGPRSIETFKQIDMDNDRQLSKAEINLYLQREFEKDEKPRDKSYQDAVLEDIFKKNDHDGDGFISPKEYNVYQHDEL
Sequence of UniProt Q8IVP5 (Q8IVP5 whole entry, looked up): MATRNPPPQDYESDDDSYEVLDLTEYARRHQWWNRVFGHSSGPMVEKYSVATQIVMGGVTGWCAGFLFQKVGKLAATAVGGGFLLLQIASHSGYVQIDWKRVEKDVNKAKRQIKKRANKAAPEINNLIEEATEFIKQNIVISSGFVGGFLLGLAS
Sequence of UniProt Q14789 (Q14789 whole entry, looked up): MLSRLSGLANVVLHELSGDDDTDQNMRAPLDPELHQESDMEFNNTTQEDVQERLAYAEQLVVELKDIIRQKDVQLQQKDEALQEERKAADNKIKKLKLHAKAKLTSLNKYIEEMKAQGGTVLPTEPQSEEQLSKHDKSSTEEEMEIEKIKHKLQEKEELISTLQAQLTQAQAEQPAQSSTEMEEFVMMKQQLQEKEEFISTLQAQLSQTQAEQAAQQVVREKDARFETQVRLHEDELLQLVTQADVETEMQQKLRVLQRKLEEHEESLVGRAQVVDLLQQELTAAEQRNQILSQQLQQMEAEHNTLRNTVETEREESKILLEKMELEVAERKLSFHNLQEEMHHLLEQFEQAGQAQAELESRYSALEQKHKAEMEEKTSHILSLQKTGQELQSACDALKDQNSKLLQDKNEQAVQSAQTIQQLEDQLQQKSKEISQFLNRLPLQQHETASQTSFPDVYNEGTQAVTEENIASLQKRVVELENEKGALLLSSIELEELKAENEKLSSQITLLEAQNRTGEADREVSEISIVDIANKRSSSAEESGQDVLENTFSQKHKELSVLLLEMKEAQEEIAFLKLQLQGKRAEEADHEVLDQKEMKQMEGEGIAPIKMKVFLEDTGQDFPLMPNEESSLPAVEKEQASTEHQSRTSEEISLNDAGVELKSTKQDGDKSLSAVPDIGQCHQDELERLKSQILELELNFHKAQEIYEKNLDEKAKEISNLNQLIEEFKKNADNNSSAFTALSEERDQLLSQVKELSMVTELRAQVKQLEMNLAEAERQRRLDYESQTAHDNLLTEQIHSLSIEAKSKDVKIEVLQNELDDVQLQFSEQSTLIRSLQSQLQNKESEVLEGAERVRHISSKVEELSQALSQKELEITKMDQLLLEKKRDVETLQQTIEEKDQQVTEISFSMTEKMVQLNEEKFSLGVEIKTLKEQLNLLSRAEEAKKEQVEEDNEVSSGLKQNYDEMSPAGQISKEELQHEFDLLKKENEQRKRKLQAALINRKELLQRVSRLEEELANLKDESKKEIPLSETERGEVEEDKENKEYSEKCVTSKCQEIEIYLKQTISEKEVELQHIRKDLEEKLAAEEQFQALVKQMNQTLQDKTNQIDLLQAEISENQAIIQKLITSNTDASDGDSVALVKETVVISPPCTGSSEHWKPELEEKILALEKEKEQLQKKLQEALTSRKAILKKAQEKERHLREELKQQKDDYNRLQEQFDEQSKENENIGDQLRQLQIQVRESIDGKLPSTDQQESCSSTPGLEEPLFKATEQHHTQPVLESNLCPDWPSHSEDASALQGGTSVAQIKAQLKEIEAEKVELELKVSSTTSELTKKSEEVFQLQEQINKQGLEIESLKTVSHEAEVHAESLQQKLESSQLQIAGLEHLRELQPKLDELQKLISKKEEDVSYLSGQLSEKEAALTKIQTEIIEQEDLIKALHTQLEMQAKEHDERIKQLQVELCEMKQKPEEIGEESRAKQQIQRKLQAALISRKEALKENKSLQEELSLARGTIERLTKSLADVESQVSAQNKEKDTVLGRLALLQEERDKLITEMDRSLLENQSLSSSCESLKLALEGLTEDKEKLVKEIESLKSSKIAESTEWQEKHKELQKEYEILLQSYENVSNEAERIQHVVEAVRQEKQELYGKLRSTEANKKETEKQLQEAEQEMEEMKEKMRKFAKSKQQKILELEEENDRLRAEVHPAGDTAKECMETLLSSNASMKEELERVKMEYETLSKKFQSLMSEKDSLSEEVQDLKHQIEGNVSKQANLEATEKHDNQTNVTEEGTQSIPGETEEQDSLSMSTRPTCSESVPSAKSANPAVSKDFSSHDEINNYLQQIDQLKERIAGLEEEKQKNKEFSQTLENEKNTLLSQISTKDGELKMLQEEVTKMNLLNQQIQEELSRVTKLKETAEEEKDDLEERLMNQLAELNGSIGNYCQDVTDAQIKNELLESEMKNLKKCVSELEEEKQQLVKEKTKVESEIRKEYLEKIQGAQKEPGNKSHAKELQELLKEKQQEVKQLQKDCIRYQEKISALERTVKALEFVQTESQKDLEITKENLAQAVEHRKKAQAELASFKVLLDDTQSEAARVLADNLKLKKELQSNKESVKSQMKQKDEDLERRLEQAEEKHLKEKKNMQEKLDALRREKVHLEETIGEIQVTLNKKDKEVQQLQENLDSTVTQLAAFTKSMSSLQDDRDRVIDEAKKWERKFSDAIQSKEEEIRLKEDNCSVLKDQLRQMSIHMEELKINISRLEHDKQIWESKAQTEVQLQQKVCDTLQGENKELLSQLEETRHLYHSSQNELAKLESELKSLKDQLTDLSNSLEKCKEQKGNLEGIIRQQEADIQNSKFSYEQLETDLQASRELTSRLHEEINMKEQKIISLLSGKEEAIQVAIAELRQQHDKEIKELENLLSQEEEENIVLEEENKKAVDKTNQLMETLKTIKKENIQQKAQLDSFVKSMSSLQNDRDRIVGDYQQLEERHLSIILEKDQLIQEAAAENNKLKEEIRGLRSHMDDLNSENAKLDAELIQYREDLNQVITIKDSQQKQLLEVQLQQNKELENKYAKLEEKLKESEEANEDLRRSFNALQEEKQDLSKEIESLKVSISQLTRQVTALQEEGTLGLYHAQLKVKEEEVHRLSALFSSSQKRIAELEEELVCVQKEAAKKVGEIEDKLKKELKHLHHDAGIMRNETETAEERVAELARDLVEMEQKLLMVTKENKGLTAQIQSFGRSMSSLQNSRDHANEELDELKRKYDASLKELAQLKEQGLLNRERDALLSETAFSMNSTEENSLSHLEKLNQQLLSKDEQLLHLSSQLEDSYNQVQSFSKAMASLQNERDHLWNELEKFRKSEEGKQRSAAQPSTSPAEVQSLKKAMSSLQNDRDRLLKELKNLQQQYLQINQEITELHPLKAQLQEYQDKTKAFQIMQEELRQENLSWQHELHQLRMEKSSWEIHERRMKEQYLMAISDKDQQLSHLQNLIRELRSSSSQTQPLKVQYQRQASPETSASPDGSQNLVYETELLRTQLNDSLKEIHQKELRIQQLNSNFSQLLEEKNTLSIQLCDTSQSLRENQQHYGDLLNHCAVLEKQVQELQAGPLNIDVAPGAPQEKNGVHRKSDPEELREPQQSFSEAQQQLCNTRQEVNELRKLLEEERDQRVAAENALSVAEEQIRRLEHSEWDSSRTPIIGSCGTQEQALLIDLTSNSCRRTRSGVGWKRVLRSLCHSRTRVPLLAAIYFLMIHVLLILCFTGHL
Sequence of UniProt P01112 (P01112 whole entry, looked up): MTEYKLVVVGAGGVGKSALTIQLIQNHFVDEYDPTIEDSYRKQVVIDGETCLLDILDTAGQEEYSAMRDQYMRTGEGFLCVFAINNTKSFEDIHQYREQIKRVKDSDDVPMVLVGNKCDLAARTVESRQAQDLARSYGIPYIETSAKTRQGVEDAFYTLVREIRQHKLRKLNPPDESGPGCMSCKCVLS
Sequence of UniProt Q86VS8 (Q86VS8 whole entry, looked up): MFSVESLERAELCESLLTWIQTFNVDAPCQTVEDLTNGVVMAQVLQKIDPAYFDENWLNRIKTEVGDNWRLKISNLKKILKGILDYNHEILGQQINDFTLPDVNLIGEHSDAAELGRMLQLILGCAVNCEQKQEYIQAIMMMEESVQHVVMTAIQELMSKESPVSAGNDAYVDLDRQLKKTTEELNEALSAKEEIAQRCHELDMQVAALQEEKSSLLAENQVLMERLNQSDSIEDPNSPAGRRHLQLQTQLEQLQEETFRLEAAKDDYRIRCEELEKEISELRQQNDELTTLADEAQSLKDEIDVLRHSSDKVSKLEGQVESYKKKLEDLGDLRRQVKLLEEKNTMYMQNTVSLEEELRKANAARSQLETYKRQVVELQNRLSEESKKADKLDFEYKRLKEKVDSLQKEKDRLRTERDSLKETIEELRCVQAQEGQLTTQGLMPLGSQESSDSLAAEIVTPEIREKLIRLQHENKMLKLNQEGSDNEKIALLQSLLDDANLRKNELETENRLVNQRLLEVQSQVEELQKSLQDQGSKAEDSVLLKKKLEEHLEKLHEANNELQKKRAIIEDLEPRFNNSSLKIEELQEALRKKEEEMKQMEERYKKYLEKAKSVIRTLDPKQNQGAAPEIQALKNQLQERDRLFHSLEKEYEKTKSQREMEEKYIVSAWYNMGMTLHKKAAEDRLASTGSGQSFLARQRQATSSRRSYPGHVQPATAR
Sequence of UniProt P0CL80 (P0CL80 whole entry, looked up): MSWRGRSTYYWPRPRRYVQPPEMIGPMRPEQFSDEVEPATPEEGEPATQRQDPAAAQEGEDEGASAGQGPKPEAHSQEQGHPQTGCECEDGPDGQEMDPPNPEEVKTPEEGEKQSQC
Sequence of UniProt O60725 (O60725 whole entry, looked up): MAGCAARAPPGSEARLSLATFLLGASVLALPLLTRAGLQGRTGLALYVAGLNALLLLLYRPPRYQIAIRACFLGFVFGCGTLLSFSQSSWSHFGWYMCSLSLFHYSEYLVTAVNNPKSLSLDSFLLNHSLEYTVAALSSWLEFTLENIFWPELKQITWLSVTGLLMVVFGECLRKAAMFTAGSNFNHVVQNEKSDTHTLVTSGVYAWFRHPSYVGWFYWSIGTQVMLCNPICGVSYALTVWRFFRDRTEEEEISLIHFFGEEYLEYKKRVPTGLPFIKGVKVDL

Regarding FNTB (UniProt P49356), the log2 fold change in experiment [1] was -0.024; in experiment [2], 0.09; in experiment [3], 0.162; in [4], -0.035; with entinostat it was -0.079; with vorinostat, -0.038. Also, the log2 fold change was 0.054 with citarinostat, -0.019 with silmitasertib, 0.048 in experiment [5] and 0.002 in experiment [6].

As for HRAS (UniProt P01112), the log2 fold change in experiment [1] is 0.103; in [2], 0.233; in experiment [3], 0.071; in experiment [4], 0.366 (active); with entinostat, -0.012; with vorinostat, -0.009. Also, the log2 fold change is -0.067 in the experiment with citarinostat, 0.003 with silmitasertib, 0 in [5] and 0.007 in [6].

Turning to GOLGB1 isoform 2 (UniProt Q14789), the log2 fold change was 0.106 in [1]; -0.062 in [2]; -0.044 in [3]; 0.026 in experiment [4]; 0.024 in the experiment with entinostat; -0.019 in the experiment with vorinostat. The log2 fold change with citarinostat was -0.008; in the experiment with silmitasertib, 0.009; in experiment [5], 0.039; in experiment [6], 0.167.

For the target GAGE12F (UniProt P0CL80), the log2 fold change is 0.029 in experiment [1]; -0.013 in [2]; 0.083 in experiment [3]; -0.059 in experiment [4]; 0.031 in the experiment with entinostat; 0.024 with vorinostat. The log2 fold change with citarinostat was 0; with silmitasertib it was 0.01; in [5], 0.021; in experiment [6], -0.08.

For the target GBA2 (UniProt Q9HCG7), the log2 fold change in experiment [1] is -0.008; in [2], -0.006; in experiment [3], -0.108; in [4], -0.129; with entinostat it was -0.023; in the experiment with citarinostat, -0.332. The log2 fold change is 0.124 with silmitasertib, -0.027 in experiment [5] and -0.211 in [6].

In the case of GOPC (UniProt Q9HD26), the log2 fold change in experiment [1] is -0.055; in experiment [2], -0.011; in [3] it was 0.15; in experiment [4], -0.002; with entinostat, -0.092; with vorinostat it was -0.038. Also, the values for the log2 fold change (in the experiment with silmitasertib; in experiment [5]) were 0.029 and 0.265, respectively.

GALNT4 (UniProt Q8N4A0): the log2 fold change in experiment [1] is -0.013; in [2], -0.117; in experiment [3], -0.072; in experiment [4], -1.32 (active); with entinostat, -0.064; with vorinostat, 0.055. Further, the log2 fold change in the experiment with citarinostat is 0.009; with silmitasertib, 0.003; in experiment [5] it was 0.051; in experiment [6], -0.064.

Take HOOK3 (UniProt Q86VS8): the log2 fold change is 0.05 in experiment [1]; -0.077 in experiment [2]; -0.079 in experiment [3]; -0.081 in experiment [4]; 0.063 with entinostat; 0.056 with vorinostat. Further, the log2 fold change in the experiment with citarinostat was -0.022; in the experiment with silmitasertib it was 0.101; in experiment [5] it was -0.049; in [6] it was -0.05.

FKBP7 (UniProt Q9Y680): the log2 fold change in experiment [1] is -0.034; in experiment [2] it was -0.017; in [3] it was 0.005; in experiment [4], -0.037; with entinostat it was -0.029; with vorinostat, -0.017. Also, the log2 fold change with citarinostat is -0.02; in the experiment with silmitasertib, 0.079; in [5], 0.008; in [6] it was -0.097.

FMR1 (UniProt Q06787): the log2 fold change in [1] is 0.086; in experiment [3], 0.836 (active); with entinostat it was -0.106; in the experiment with vorinostat, -0.137; in the experiment with citarinostat it was 0.101; with silmitasertib, 0.058. In addition, the log2 fold change in [6] was -0.146.

For HDAC10 (UniProt Q969S8), the log2 fold change in experiment [2] was 0.061; in experiment [3], -0.076; in experiment [4], -0.033; with vorinostat it was 0.208; with citarinostat, 0.062; with silmitasertib, -0.271. Further, the log2 fold change in experiment [6] was -0.09.

In the case of HDAC1 (UniProt Q13547), the log2 fold change in [1] was -0.015; in [2], 0.128; in experiment [3], -0.017; in experiment [4], 0.006; with vorinostat, 1.79 (active); in the experiment with citarinostat, 1.52 (active). In addition, the log2 fold change with silmitasertib was 0.06; in experiment [5], -0.03; in [6], 0.003.

As to FAT2 (UniProt Q9NYQ8), the log2 fold change in experiment [3] was -0.334; in experiment [4], -0.134; with vorinostat, 0.068; in the experiment with citarinostat, -0.045; in the experiment with silmitasertib it was -0.063; in [5], -0.06. The log2 fold change in experiment [6] is -0.06.

As for GDE1 (UniProt Q9NZC3), the log2 fold change was -0.001 in [1]; 0.058 in experiment [2]; 0.094 in experiment [3]; -0.01 in experiment [4]; -0.065 with entinostat; 0.024 in the experiment with citarinostat. Besides, the log2 fold change with silmitasertib was -0.086; in experiment [5], -0.008; in experiment [6] it was 0.032.

With ICMT (UniProt O60725), the log2 fold change in [1] is 0.031; in [2], -0.153; in experiment [3], -0.233; in [4] it was -0.079; with entinostat, 0.007; in the experiment with citarinostat it was -0.034. In addition, the values for the log2 fold change (with silmitasertib; in experiment [5]; in experiment [6]) were 0.022, -0.013 and -0.016, respectively.

On to FUNDC1 (UniProt Q8IVP5), for which the log2 fold change in experiment [1] is -0.058; in experiment [3] it was -0.104; with entinostat it was 0.01; with silmitasertib, 0.055.

On to FASTKD1 (UniProt Q53R41), for which the log2 fold change was 0.046 in experiment [1]; -0.014 in experiment [2]; 0.033 in experiment [4]; -0.019 in the experiment with entinostat; 0.018 with vorinostat; -0.055 with citarinostat. The log2 fold change in [5] is -0.12; in experiment [6] it was 0.046.

Values taken from the supplement of paper PMC10849652.
